For one sequence, binding signal results are on record in publication PMC7862700, “An all-to-all approach to the identification of sequence-specific readers for epigenetic DNA modifications on cytosine”.

Holding throughout (experiment): DAPPL (digital affinity profiling via proximity ligation, sequencing); 10 mM Tris-HCl pH 7.5, 50 mM NaCl, 1 mM DTT, 4% glycerol, room temperature, 30 min; GST-TFs on glutathione beads, 16-mer random dsDNA library, 0.1% formaldehyde crosslink after washing; high values mean tight binding
Assay [1] addresses T1, FEV (Homo sapiens, UniProt Q99581 1-238).
T1 sequence: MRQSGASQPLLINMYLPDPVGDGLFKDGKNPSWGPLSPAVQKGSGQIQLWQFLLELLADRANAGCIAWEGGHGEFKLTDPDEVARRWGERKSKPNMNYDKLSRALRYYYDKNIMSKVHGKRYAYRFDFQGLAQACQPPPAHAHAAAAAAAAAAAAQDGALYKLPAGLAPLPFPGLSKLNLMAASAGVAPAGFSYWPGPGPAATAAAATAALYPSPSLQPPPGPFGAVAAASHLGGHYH
The note with it: protein: recombinant; tags: N-terminal GST; dsDNA, one strand shown. A digest of the protocol: (§1)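 In yeast, human transcription factors were expressed with a GST fusion, then pulled down on glutathione beads and given DNA barcodes. Pooled with a tag-only sample, they were exposed to 200 nmole of a 16-mer random double-stranded DNA library (Tris/NaCl/DTT/glycerol buffer, room temperature, 30 min), washed, crosslinked with 0.1% formaldehyde, proximity-ligated using BsaI/T4 ligase for 1 h at 37 °C, PCR-amplified and read on an Illumina NextSeq500. Each hexamer's frequency of reads for a factor, divided by the matching frequency for the tag-only sample, gives the binding signal.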

Assay [2] has as its target ETV5 (Homo sapiens, UniProt P41161 1-510). The note with it: protein: recombinant; tags: N-terminal GST; dsDNA, one strand shown. A digest of the protocol: as §1
For assay [3], the target named is HSF1 (Homo sapiens, UniProt Q00613 1-529). The settings on record: protein: recombinant; tags: N-terminal GST; chain copies: 3; dsDNA, one strand shown. The method in brief:
as §1

Assay [4] concerns the target T2, SPIC (Homo sapiens, UniProt Q8N5J4 1-248).
T2 sequence: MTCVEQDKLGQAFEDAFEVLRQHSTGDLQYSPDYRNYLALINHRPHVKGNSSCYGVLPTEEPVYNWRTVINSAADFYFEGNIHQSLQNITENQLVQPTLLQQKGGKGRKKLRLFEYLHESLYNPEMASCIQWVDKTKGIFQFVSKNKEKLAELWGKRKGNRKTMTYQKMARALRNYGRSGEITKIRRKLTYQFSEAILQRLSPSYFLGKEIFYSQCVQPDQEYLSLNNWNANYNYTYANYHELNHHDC
The settings on record: protein: recombinant; tags: N-terminal GST; dsDNA, one strand shown. The method in brief:
as §1

Assay [5] deals with ELF4 (Homo sapiens, UniProt Q99607 1-663). The note with it: protein: recombinant; tags: N-terminal GST; dsDNA, one strand shown. The method in brief: as §1
Assay [6] concerns the target T3, ELK4 (Homo sapiens, UniProt P28324-2 1-405).
T3 sequence: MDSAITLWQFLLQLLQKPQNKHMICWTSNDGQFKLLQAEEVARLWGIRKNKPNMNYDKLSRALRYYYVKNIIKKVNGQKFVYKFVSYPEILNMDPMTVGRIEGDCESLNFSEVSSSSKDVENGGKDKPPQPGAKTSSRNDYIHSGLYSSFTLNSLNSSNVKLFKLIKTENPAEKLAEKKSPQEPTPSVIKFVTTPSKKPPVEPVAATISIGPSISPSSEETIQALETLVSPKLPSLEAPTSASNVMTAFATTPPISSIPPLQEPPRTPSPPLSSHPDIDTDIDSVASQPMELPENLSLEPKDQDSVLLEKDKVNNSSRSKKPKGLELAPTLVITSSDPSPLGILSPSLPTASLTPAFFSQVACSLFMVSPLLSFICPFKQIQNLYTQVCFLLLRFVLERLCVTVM
The settings on record: protein: recombinant; tags: N-terminal GST; dsDNA, one strand shown. A digest of the protocol:
as §1

Assay [7] deals with T4, ETV2 (Homo sapiens, UniProt O00321 1-342).
T4 sequence: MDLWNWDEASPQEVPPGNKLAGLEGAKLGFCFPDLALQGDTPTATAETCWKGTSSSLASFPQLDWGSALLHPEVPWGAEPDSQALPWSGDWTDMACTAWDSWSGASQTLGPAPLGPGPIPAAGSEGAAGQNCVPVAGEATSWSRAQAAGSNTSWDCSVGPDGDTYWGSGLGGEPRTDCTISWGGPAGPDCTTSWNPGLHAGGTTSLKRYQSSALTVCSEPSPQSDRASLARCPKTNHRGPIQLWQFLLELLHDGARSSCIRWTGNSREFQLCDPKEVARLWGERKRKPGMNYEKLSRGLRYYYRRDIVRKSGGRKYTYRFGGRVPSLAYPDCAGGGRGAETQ
The settings on record: protein: recombinant; tags: N-terminal GST; dsDNA, one strand shown. The method in brief:
as §1

For assay [8], the target named is T5, ELF3 (Homo sapiens, UniProt P78545 1-371).
T5 sequence: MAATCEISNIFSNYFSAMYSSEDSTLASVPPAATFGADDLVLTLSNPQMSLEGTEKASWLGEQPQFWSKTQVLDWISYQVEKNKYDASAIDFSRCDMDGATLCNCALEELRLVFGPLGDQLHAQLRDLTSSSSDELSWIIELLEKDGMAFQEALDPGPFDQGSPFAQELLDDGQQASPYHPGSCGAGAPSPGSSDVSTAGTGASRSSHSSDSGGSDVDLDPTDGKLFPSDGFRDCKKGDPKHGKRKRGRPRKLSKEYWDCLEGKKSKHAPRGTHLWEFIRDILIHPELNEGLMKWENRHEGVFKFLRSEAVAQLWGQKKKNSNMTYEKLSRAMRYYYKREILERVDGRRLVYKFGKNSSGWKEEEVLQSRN
The settings on record: protein: recombinant; tags: N-terminal GST; dsDNA, one strand shown. A digest of the protocol:
as §1

The target of assay [9] is CRX (Homo sapiens, UniProt O43186 1-299). The note with it: protein: recombinant; tags: N-terminal GST; dsDNA, one strand shown. A digest of the protocol: as §1
Assay [10] addresses ETV1 (Homo sapiens, UniProt P50549 1-477). The note with it: protein: recombinant; tags: N-terminal GST; dsDNA, one strand shown. A digest of the protocol: as §1
The target in assay [11] is T6, ERF (Homo sapiens, UniProt P50548 1-548).
T6 sequence: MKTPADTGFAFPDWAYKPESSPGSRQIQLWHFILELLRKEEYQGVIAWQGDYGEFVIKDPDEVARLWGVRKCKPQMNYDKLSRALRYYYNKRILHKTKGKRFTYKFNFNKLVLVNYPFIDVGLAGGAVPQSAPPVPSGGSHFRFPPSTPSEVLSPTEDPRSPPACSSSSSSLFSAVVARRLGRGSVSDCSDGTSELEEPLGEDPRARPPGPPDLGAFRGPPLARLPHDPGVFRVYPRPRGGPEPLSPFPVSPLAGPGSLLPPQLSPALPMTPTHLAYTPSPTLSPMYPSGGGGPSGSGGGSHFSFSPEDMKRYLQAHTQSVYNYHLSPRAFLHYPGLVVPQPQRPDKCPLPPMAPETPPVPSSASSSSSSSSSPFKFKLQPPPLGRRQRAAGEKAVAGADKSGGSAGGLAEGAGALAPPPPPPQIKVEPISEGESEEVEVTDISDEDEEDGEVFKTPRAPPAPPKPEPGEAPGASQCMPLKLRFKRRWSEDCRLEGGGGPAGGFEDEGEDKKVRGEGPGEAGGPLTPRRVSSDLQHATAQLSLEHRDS
The note with it: protein: recombinant; tags: N-terminal GST; dsDNA, one strand shown. The method in brief: as §1

In assay [12] the target is T7, ETV3L (Homo sapiens, UniProt Q6ZN32 1-361).
T7 sequence: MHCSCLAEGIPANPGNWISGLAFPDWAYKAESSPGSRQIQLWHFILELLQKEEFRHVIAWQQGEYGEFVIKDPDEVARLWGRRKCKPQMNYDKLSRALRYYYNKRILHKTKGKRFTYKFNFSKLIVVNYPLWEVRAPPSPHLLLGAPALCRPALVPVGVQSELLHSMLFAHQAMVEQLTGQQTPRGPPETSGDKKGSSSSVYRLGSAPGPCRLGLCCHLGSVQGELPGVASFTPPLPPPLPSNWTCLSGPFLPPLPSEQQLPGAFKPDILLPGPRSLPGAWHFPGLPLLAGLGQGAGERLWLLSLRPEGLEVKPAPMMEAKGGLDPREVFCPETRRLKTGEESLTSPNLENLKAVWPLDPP
The note with it: protein: recombinant; tags: N-terminal GST; dsDNA, one strand shown. The method in brief: as §1

The target in assay [13] is T8, ETS2 (Homo sapiens, UniProt P15036 1-469).
T8 sequence: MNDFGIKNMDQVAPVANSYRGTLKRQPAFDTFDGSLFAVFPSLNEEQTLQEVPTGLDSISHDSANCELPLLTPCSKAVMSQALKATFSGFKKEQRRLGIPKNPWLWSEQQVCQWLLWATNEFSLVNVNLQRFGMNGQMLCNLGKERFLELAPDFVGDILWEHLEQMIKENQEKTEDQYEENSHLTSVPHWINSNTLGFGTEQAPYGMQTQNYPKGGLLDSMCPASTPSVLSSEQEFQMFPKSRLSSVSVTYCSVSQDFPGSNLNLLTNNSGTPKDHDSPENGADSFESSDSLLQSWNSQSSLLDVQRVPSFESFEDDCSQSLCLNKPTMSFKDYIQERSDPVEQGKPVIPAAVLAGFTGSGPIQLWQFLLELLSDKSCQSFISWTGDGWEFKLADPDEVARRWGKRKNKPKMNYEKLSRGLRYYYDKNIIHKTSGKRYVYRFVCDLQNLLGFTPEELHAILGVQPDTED
The note with it: protein: recombinant; tags: N-terminal GST; dsDNA, one strand shown. The method in brief: as §1

The target of assay [14] is T9, SPDEF (Homo sapiens, UniProt O95238 1-335).
T9 sequence: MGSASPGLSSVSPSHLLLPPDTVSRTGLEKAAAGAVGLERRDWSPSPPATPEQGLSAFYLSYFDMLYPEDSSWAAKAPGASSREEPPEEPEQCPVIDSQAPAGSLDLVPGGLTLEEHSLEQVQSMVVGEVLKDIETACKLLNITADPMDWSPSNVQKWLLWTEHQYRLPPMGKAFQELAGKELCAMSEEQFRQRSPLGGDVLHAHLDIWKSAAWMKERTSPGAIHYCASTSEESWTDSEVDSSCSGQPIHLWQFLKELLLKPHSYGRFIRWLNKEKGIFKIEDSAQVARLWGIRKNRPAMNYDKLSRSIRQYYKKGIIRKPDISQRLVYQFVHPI
The settings on record: protein: recombinant; tags: N-terminal GST; dsDNA, one strand shown. The method in brief: as §1

For assay [15], the target named is T10, ETV7 (Homo sapiens, UniProt Q9Y603 1-341).
T10 sequence: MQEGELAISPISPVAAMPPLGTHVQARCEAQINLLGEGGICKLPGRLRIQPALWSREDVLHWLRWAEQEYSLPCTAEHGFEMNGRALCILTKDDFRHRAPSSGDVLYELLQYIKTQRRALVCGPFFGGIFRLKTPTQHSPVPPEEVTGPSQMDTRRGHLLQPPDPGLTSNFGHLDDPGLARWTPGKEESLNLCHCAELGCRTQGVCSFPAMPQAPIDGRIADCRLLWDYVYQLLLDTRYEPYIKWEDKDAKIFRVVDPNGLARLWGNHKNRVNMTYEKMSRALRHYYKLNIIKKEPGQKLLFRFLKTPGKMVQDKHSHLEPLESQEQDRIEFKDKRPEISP
The settings on record: protein: recombinant; tags: N-terminal GST; dsDNA, one strand shown. The method in brief: as §1

For assay [16], the target named is T11, ELF5 (Homo sapiens, UniProt Q9UKW6-2 1-255).
T11 sequence: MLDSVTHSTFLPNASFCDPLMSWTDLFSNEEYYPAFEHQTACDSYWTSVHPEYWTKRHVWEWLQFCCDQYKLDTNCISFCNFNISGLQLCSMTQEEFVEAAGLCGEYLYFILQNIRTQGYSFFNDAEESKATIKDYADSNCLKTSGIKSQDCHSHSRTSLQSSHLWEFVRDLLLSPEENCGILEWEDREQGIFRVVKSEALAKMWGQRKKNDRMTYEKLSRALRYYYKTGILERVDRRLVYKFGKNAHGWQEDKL
The note with it: protein: recombinant; tags: N-terminal GST; dsDNA, one strand shown. A digest of the protocol:
as §1

The target of assay [17] is T12, ETV3 (Homo sapiens, UniProt P41162-2 1-143).
T12 sequence: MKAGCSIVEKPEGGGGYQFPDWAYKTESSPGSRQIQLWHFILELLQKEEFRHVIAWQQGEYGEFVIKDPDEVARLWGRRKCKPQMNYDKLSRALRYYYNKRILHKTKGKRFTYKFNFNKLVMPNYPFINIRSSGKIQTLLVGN
The note with it: protein: recombinant; tags: N-terminal GST; dsDNA, one strand shown. A digest of the protocol: as §1

The target in assay [18] is ETV6 (Homo sapiens, UniProt P41212 1-452). The settings on record: protein: recombinant; tags: N-terminal GST; dsDNA, one strand shown. The method in brief: as §1
ETV6, sequence (P41212 whole entry): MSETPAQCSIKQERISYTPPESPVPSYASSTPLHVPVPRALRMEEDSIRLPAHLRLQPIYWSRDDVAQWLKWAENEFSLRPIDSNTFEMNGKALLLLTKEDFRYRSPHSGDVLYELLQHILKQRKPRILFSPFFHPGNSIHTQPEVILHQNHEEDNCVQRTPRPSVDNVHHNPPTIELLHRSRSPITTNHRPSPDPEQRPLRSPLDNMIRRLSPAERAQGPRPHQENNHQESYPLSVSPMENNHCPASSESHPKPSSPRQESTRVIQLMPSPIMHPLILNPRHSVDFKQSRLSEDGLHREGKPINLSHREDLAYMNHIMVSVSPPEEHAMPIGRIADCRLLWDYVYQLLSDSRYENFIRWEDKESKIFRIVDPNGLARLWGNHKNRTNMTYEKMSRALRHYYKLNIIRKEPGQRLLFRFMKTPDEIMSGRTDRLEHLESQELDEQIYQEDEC

ELF4, sequence (Q99607 whole entry): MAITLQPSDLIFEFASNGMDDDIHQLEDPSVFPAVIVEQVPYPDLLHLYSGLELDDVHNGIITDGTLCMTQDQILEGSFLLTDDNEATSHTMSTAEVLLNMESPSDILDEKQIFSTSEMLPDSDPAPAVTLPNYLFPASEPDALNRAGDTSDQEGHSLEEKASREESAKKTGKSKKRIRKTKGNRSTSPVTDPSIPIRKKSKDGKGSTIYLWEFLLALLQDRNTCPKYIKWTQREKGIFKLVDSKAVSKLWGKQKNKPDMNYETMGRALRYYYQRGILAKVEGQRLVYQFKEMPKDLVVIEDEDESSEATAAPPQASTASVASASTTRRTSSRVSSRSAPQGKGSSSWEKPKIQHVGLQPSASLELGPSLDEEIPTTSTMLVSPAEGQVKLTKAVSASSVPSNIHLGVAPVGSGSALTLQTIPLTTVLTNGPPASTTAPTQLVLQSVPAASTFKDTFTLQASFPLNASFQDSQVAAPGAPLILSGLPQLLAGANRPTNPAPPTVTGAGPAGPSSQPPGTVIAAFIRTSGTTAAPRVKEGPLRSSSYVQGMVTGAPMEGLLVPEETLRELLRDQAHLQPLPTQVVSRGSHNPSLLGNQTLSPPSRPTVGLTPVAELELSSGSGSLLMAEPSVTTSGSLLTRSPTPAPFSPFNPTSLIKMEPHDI
ETV1, sequence (P50549 whole entry): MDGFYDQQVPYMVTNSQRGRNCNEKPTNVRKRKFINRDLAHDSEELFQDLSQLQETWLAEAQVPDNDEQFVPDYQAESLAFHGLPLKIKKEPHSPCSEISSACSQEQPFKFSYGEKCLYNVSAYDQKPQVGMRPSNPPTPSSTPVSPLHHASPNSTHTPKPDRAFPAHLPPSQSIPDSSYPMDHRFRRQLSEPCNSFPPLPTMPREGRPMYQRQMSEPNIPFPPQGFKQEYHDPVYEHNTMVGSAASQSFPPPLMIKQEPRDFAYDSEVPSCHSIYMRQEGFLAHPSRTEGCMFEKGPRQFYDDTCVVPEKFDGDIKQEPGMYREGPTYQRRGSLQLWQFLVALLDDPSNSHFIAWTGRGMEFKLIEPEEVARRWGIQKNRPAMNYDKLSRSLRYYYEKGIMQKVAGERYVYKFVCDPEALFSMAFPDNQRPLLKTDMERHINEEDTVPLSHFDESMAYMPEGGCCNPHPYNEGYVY
ETV5, sequence (P41161 whole entry): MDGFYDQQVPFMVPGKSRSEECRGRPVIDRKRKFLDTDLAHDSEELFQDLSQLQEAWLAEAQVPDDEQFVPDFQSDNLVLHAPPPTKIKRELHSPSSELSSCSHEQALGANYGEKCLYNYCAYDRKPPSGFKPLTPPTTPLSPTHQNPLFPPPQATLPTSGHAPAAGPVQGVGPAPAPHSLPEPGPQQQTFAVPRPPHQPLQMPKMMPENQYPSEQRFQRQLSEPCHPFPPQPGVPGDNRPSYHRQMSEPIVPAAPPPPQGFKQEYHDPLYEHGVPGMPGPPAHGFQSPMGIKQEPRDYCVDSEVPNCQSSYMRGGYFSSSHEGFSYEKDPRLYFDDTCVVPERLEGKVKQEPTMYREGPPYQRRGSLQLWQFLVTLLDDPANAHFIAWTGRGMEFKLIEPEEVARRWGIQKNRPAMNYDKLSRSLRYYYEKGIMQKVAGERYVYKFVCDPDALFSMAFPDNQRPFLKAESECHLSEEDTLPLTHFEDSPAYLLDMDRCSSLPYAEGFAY
CRX, sequence (O43186 whole entry): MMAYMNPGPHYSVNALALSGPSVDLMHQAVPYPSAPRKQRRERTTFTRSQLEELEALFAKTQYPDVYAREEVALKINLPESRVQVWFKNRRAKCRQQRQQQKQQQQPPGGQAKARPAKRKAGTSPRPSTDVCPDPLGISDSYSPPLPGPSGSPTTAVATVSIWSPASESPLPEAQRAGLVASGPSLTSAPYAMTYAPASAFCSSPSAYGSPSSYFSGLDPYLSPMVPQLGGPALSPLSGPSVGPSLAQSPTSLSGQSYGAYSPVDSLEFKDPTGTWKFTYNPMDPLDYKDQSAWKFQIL
HSF1, sequence (Q00613 whole entry): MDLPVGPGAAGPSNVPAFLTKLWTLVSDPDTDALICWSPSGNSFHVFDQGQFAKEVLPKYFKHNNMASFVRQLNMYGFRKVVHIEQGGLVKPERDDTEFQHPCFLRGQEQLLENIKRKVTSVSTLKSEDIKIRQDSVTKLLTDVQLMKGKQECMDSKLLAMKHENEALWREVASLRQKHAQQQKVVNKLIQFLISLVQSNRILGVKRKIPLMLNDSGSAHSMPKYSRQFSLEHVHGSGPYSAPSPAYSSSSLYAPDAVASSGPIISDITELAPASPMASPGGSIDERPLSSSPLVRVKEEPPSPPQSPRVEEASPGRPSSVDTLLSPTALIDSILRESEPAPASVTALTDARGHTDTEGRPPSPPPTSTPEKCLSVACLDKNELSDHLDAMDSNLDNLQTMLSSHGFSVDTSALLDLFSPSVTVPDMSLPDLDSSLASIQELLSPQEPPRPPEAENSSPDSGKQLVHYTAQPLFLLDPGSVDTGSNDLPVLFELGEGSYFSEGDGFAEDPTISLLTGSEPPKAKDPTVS

As to ATAACT, the binding signal in [1] was 1.22 fold enrichment (6-mer frequency, TF over GST control); in [2], 1.29 fold enrichment (6-mer frequency, TF over GST control); in assay [3], 1.15 fold enrichment (6-mer frequency, TF over GST control); in [4], 1.28 fold enrichment (6-mer frequency, TF over GST control); in assay [5], 1.25 fold enrichment (6-mer frequency, TF over GST control); in assay [6] it was 1.22 fold enrichment (6-mer frequency, TF over GST control). For the same sequence, the binding signal was 1.39 fold enrichment (6-mer frequency, TF over GST control) in assay [7]; 1.24 fold enrichment (6-mer frequency, TF over GST control) in assay [8]; 1.29 fold enrichment (6-mer frequency, TF over GST control) in assay [9]; 1.16 fold enrichment (6-mer frequency, TF over GST control) in assay [10]; 1.24 fold enrichment (6-mer frequency, TF over GST control) in assay [11]; 1.22 fold enrichment (6-mer frequency, TF over GST control) in assay [12]. Besides, the binding signal is 1.27 fold enrichment (6-mer frequency, TF over GST control) in assay [13]; 1.18 fold enrichment (6-mer frequency, TF over GST control) in [14]; 1.24 fold enrichment (6-mer frequency, TF over GST control) in assay [15]; 1.29 fold enrichment (6-mer frequency, TF over GST control) in assay [16]; 1.34 fold enrichment (6-mer frequency, TF over GST control) in assay [17]; 1.27 fold enrichment (6-mer frequency, TF over GST control) in [18].
